Experimental data reported in the supplement of paper PMC10849652.
The full data set covers some 7,900 targets. This sample favours those with a hit. About 0.6% of all pairs of compound and target were hits.

The compounds below were run against AAK1 (UniProt Q2M2I8) (assay: log2 fold change, soluble protein after heating vs DMSO (PISA); higher = thermal stabilisation; K562 cells, 10 uM, 30 min; active = over 0.2 and 3.5 SD of the protein, either way, in both replicates (recomputed)).
Summary of the method: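 For each measurement, 10 μM compound was applied for 30 min to K562 cells at 2×10^6 cells/mL. Aliquots were heated for 3 min across 48°C-58°C, pooled, and extracted in PBS with 0.5% NP-40 at 4°C; the supernatant after 21,000xg for 90 min was soluble protein. This was quantified by TMTpro 16plex LC-MS/MS with channel sums equalised, and thermal stability was reported relative to control samples from duplicates, on a log2 fold-change scale.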

Chain of AAK1 (Q2M2I8 whole entry, looked up): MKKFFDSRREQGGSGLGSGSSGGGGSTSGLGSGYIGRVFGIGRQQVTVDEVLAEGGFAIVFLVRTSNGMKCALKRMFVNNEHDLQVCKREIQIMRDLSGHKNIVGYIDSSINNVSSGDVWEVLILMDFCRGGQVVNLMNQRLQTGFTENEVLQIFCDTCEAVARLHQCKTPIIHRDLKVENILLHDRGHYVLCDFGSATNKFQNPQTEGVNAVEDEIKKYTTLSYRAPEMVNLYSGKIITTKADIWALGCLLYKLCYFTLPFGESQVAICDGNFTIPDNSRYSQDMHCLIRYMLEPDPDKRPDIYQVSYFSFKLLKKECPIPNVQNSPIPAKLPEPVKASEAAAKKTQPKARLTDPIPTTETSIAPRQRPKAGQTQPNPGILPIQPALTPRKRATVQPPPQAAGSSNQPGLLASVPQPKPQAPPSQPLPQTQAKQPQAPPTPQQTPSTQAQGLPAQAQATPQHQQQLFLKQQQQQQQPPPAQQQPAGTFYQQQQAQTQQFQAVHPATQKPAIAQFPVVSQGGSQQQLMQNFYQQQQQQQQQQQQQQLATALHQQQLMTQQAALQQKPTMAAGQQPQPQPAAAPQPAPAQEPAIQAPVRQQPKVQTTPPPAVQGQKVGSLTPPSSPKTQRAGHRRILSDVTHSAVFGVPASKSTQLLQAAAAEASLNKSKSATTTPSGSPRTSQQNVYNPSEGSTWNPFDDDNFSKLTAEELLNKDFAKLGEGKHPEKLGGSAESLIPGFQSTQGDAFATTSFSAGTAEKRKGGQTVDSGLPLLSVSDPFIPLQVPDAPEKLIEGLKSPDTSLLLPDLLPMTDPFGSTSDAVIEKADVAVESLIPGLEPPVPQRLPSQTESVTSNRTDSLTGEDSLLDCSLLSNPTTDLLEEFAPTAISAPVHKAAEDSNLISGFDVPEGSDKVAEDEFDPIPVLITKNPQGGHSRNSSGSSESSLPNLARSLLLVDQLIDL

log2 fold change, inactive:
Cc1ccc(-n2nc(C(C)(C)C)cc2NC(=O)Nc2ccc(OCCN3CCOCC3)c3ccccc23)cc1 [doramapimod] -0.095, CCCS(=O)(=O)Nc1ccc(F)c(C(=O)c2c[nH]c3ncc(-c4ccc(Cl)cc4)cc23)c1F [vemurafenib] 0.147, NC(=O)Nc1cc(-c2cccc(F)c2)sc1C(=O)N[C@H]1CCCNC1 0.28, Cc1nc(Nc2n[nH]c3c2CN(C(=O)N[C@H](CN(C)C)c2ccccc2)C3(C)C)c2sccc2n1 0.158, COc1ccc(Cn2ccc3ccc(C(=O)NO)cc32)cc1 0.048, FC(F)(F)c1ccc(/C=C/c2nc(COc3ccc(CCCCn4ccnn4)cc3)co2)cc1 [mubritinib] -0.066, Cc1cccc(-c2[nH]c(C(C)(C)C)nc2-c2ccc3nccnc3c2)n1 0.015, Cc1cn(-c2cc(NC(=O)c3ccc(C)c(Nc4nccc(-c5cccnc5)n4)c3)cc(C(F)(F)F)c2)cn1 [nilotinib] 0.027, COc1cc(Nc2ncc3c(n2)-c2ccc(Cl)cc2C(c2c(F)cccc2OC)=NC3)ccc1C(=O)O [alisertib] 0.576, COC(=O)[C@H](CCSC)NC(=O)c1ccc(NC[C@@H](N)CS)cc1-c1ccccc1 -0.044, Cc1nc(Nc2ncc(C(=O)Nc3c(C)cccc3Cl)s2)cc(N2CCN(CCO)CC2)n1 [dasatinib] -0.203, O=C(O)c1ccc2c(c1)nc(Nc1cccc(Cl)c1)c1ccncc12 [silmitasertib] 0.153, CON(C)C(=O)N1N=C(c2cc(F)ccc2F)S[C@@]1(CCCN)c1ccccc1 [filanesib] -0.108, Oc1cc(-c2nc(-c3ccccc3)[nH]c2-c2ccncc2)ccc1Cl 0.073, c1cc(OCCN2CCCCC2)cc(-c2n[nH]c3ccc(-c4nnc[nH]4)cc23)c1 0.052, CN1CCN(CCOc2cc(OC3CCOCC3)c3c(Nc4c(Cl)ccc5c4OCO5)ncnc3c2)CC1 [saracatinib] 0, NCC(=O)Nc1ccc(-n2nc(C(F)(F)F)cc2-c2ccc3c(ccc4ccccc43)c2)cc1 0.045, CO[C@H]1C[C@@H]2CC[C@@H](C)[C@@](O)(O2)C(=O)C(=O)N2CCCC[C@H]2C(=O)O[C@H]([C@H](C)C[C@@H]2CC[C@H](n3cnnn3)[C@H](OC)C2)CC(=O)[C@H](C)/C=C(\C)[C@@H](O)[C@@H](OC)C(=O)[C@H](C)C[C@H](C)/C=C/C=C/C=C/1C [zotarolimus] -0.004, Cc1ccc(C(=O)N(CCCN)[C@@H](c2nc3cc(Cl)ccc3c(=O)n2Cc2ccccc2)C(C)C)cc1 [ispinesib] 0.091, Cc1ccc(NC(=O)c2cccc(C(C)(C)C#N)c2)cc1Nc1ccc2ncn(C)c(=O)c2c1 0.01, CC(C)N(C[C@H]1O[C@@H](n2cnc3c(N)ncnc32)[C@H](O)[C@@H]1O)[C@H]1C[C@@H](CCc2nc3cc(C(C)(C)C)ccc3[nH]2)C1 [pinometostat] -0.05, CS(=O)(=O)N1CCN(Cc2cc3nc(-c4cccc5[nH]ncc45)nc(N4CCOCC4)c3s2)CC1 [pictilisib] 0.087, CN1CCc2c(c3ccccc3n2Cc2ccc(C(=O)NO)cc2)C1 [Tubastatin A] 0.003, Cc1cc(SCc2sc(-c3ccc(C(F)(F)F)cc3)nc2C)ccc1OCC(=O)O 0.096, NC1(c2ccc(-c3nc4ccn5c(=O)[nH]nc5c4cc3-c3ccccc3)cc2)CCC1 -0.027, CC[C@H](C)n1cc(C)c2c(C(=O)NCc3c(C)cc(C)[nH]c3=O)cc(-c3ccc(N4CCNCC4)nc3)cc21 -0.013, O=C1NC(=O)C(c2cnc3ccccn23)=C1c1cn2c3c(cc(F)cc13)CN(C(=O)N1CCCCC1)CC2 0.238, CN1CC[C@H](c2c(O)cc(O)c3c(=O)cc(-c4ccccc4Cl)oc23)[C@H](O)C1 [alvocidib] 0.025, CC(C)C[C@@H](C=O)NC(=O)[C@H](CC(C)C)NC(=O)[C@H](CC(C)C)NC(=O)OCc1ccccc1 -0.061, CCn1c(C(=O)N(C2CC2)C2CC2)cc2c3c(ncn3C)c(Nc3cc(C)n(C)n3)nc21 0.019
